In PubChem BioAssay (NCI):
The panel holds about 83,000 compounds, 20% with a hit somewhere; the sample as a whole holds those more often.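 Single-dose data. Exposure time 48 hours. Values below 10 considered active.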 Calls of active or inactive are those of the source.

Legend:
Assay in all cases: NCI-60 one-dose screen, 48 h (100 = growth as untreated, 0 = no growth, -100 = all killed)
[1] = tested on: NCI-H460 lung; settings: 10 µM unless noted
[2] = tested on: A549/ATCC NSCLC; settings: 10 µM unless noted
[3] = tested on: 786-0 renal; settings: 10 µM unless noted
[4] = tested on: K-562 leukemia; settings: 10 µM unless noted
[5] = tested on: MALME-3M melanoma; settings: 10 µM unless noted
[6] = tested on: RXF 393 renal; settings: 10 µM unless noted
[7] = tested on: SF-295 CNS; settings: 10 µM unless noted
[8] = tested on: SF-539 CNS; settings: 10 µM unless noted
[9] = tested on: UACC-257 melanoma; settings: 10 µM unless noted
[10] = tested on: UO-31 renal; settings: 10 µM unless noted
[11] = tested on: CAKI-1 renal; settings: 10 µM unless noted
[12] = tested on: A498 renal; settings: 10 µM unless noted
[13] = tested on: HL-60(TB) leukemia; settings: 10 µM unless noted
[14] = tested on: MOLT-4 leukemia; settings: 10 µM
[15] = tested on: OVCAR-4 ovarian; settings: 10 µM unless noted
[16] = tested on: BT-549 breast; settings: 10 µM
[17] = tested on: HCC-2998 colon; settings: 10 µM unless noted
[18] = tested on: HOP-62 NSCLC; settings: 10 µM unless noted
[19] = tested on: SNB-75 CNS; settings: 10 µM unless noted
[20] = tested on: RPMI-8226 leukemia; settings: 10 µM unless noted

Measured: growth

O=C(CF)N(O)c1ccc(/C=C/c2ccccc2)cc1
active: [3] 8.73% | [7] 9.04% | [9] -7.11% | [12] -31.7%
inactive: [1] 13% | [2] 36.4% | [4] 45.4% | [5] 82.9% | [6] 50.7% | [8] 36.2% | [10] 36.2% | [11] 11.9% | [13] 13.4% | [14] 34.9% | [15] 70.8% | [16] 44.9% | [17] 25.4%

O=S(=O)(F)c1ncnc2nc[nH]c12
inactive: [18] 86.5% | [1] 103% | [2] 98.5% | [3] 97.6% | [4] 92.3% | [5] 100% | [6] 101% | [7] 104% | [8] 88.1% | [9] 105% | [10] 66.9% | [11] 81.4% | [12] 97.2% | [13] 97.2% | [14] 89.2% | [15] 102% | [16] 100% | [17] 101%

COc1ccc2c(c1)NC1=C(C(=O)OC1)C2c1cc(OC)c(OC)c(OC)c1 (stereo not drawn)
inactive: [18] 44.2% | [2] 15.6% | [3] 18.8% | [5] 21.7% | [6] 36.7% | [9] 62.4% | [19] 45.7% | [10] 47.2% | [11] 25.4% | [20] 12.6% | [15] 37% | [17] 10.9%
active: [1] 4.55% | [4] 7.31% | [7] 1.12% | [8] -4.41% | [12] -13.7% | [13] -31.3% | [14] 5.82% | [16] 7.12%

C=CCC1(CC)C(=O)NC(=S)NC1=O
inactive: [18] 97.9% | [1] 111% | [2] 102% | [3] 108% | [4] 95.5% | [5] 108% | [6] 110% | [7] 108% | [8] 98.3% | [9] 105% | [19] 104% | [10] 83.7% | [11] 96.8% | [12] 110% | [13] 75.4% | [14] 93.2% | [20] 103% | [15] 110% | [16] 106% | [17] 96.5%

CN(Cc1cccnc1)N=O
inactive: [18] 93.1% | [1] 103% | [2] 94.5% | [3] 107% | [4] 104% | [5] 96.6% | [6] 104% | [7] 102% | [8] 96.8% | [9] 95.7% | [10] 84.7% | [12] 104% | [13] 97.6% | [14] 102% | [20] 102% | [15] 102% | [17] 112%

O=[N+]([O-])c1cc([N+](=O)[O-])c(Cl)c(Cl)c1Cl
inactive: [2] 80.3% | [3] 12.2% | [4] 13% | [7] 98.5% | [8] 11.6% | [9] 20.4% | [19] 59.6% | [13] 19.5% | [20] 12.8% | [16] 49.8% | [17] 78.8%
active: [5] -48.1% | [6] -86.2% | [10] -63.2% | [14] 2.06% | [15] -31.4%

C[C@@H]1CC[C@@H]2[C@@H]1[C@H](OC(=O)/C=C/C1CCCCC1)[C@]1(C3CCCCC3)C[C@@H](OC(=O)CO)[C@@]2(C)O1
active: [3] -10.1% | [10] -44.2% | [11] -21.9% | [12] -83.3% | [13] 8.36% | [16] 0.314%
inactive: [18] 69.7% | [1] 64.2% | [2] 60.6% | [4] 44.1% | [5] 78.8% | [6] 13.3% | [7] 72.7% | [8] 95.9% | [9] 61.7% | [19] 76.9% | [20] 25.3% | [15] 61.1% | [17] 49.5%

CC(=O)N(C)C1=Nc2ccc(Cl)cc2C(c2ccccc2)=[N+]([O-])C1
inactive: [18] 96.3% | [1] 111% | [2] 106% | [3] 110% | [4] 109% | [5] 121% | [6] 109% | [7] 107% | [8] 104% | [9] 95.7% | [19] 95.9% | [10] 80.7% | [11] 99.8% | [12] 106% | [13] 135% | [14] 101% | [20] 113% | [15] 114% | [16] 106%

C=CCc1ccc(OC(=O)Cc2ccccc2)c(OC)c1
inactive: [18] 93.2% | [1] 105% | [2] 104% | [3] 99.2% | [5] 86.8% | [6] 110% | [7] 95.7% | [8] 97.8% | [9] 120% | [19] 76.3% | [10] 77.1% | [11] 95.2% | [12] 97.4% | [20] 106% | [15] 102% | [16] 106% | [17] 95.8%

Cc1cc(NC(=O)CCc2ccc(N3C(N)=NC(N)=NC3(C)C)cc2)ccc1S(=O)(=O)F
inactive: [18] 28.7% | [1] 12.3% | [3] 20.9% | [4] 22.8% | [5] 32.3% | [19] 52.5% | [10] 101% | [11] 34.2% | [12] 59.8% | [13] 13.3% | [14] 21.6% | [15] 62.1%
active: [7] 5.44% | [8] 5.99% | [20] -24.6%

CC(C)(C)N(Cc1ccccc1)N=O
inactive: [18] 99.4% | [1] 107% | [2] 93.9% | [3] 99% | [4] 101% | [5] 107% | [6] 93.1% | [7] 100% | [8] 99% | [9] 92.1% | [19] 86.5% | [10] 96.7% | [11] 92.9% | [12] 95.4% | [13] 106% | [14] 104% | [20] 99.2% | [15] 98.2% | [16] 102% | [17] 110%

CN(C)P1(N(C)C)=NP(N(C)C)(N(C)C)=NP(N(C)C)(N(C)C)=N1
inactive: [18] 99% | [1] 107% | [2] 99.3% | [3] 101% | [4] 102% | [5] 106% | [6] 109% | [7] 101% | [8] 104% | [9] 93.6% | [19] 90.3% | [10] 83.1% | [11] 79% | [12] 108% | [13] 100% | [14] 102% | [20] 98.1% | [15] 95% | [16] 105% | [17] 111%

CC(=O)[O][Hg][c]1ccccc1
inactive: [7] 13.6% | [20] 10.1%
active: [18] -87.9% | [1] -52.1% | [3] -96.4% | [4] -21% | [5] -88% | [6] -92% | [8] -53.6% | [10] -94.2% | [11] -69.7% | [12] -46.6% | [13] -27.5% | [14] -10.9% | [15] -25.2% | [16] -96.7% | [17] -96.5%

CC1(C)N=C(N)N=C(N)N1c1ccc(CNC(=O)Nc2ccc(S(=O)(=O)F)c(Cl)c2)c(Cl)c1
active: [1] 7.59%
inactive: [18] 29.4% | [2] 10% | [3] 30.8% | [4] 16.4% | [5] 54.5% | [6] 50.6% | [8] 24.9% | [9] 23% | [10] 88.2% | [12] 61.3% | [13] 21.8% | [14] 22.1% | [20] 27.6% | [15] 68.8% | [16] 48.6% | [17] 39.7%

CC1(C)N=C(N)N=C(N)N1c1ccc(CCC(=O)Nc2cccc(S(=O)(=O)F)c2)cc1
inactive: [18] 82.8% | [1] 27.7% | [2] 44.6% | [3] 58% | [4] 26.2% | [6] 64.7% | [7] 89.6% | [8] 39.4% | [9] 73.3% | [19] 59.5% | [10] 85.2% | [13] 47.6% | [14] 82.7% | [16] 84.9% | [17] 67.5%
active: [5] -7.62% | [11] -5.98%

CC1(C)N=C(N)N=C(N)N1c1ccc(CCCCc2ccc(S(=O)(=O)F)cc2)c(Cl)c1
inactive: [1] 10.7% | [3] 22.1% | [4] 13.1% | [5] 44.3% | [6] 43.1% | [8] 22.9% | [9] 30.9% | [19] 63.2% | [10] 59.9% | [11] 17% | [12] 37.3% | [13] 19.2% | [14] 18.2% | [15] 80.4% | [16] 46.2% | [17] 35.5%
active: [18] 5.05% | [2] 8.36% | [7] 3.69% | [20] 9.22%

CCOC(=O)/C=C(\C)Nc1ccc(N/C(C)=C/C(=O)OCC)c2c1Oc1ccccc1O2
inactive: [18] 117% | [1] 122% | [2] 106% | [3] 88.2% | [4] 81.7% | [5] 107% | [7] 99.4% | [8] 105% | [9] 109% | [19] 103% | [11] 95.5% | [12] 102% | [13] 63.4% | [14] 75.5% | [20] 83.2% | [15] 114% | [16] 102% | [17] 120%
active: [6] 0.357%
